Laboratory results reported in ChEMBL document CHEMBL1961873, “Compounds: GSK PKIS; Assays: Nanosyn kinase panel” (2012).

Key:
[1] = molecular target: Dual specificity protein kinase CLK3 (Homo sapiens) (UniProt P49761); conditions: at 1 µM;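 also: each value is the mean inhibition of CLK3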
[2] = molecular target: Dual specificity tyrosine-phosphorylation-regulated kinase 1A (Homo sapiens) (UniProt Q13627); conditions: at 0.1 µM
[3] = molecular target: Dual specificity tyrosine-phosphorylation-regulated kinase 1A (Homo sapiens) (UniProt Q13627); conditions: at 1 µM
[4] = molecular target: Dual specificity tyrosine-phosphorylation-regulated kinase 1B (Homo sapiens) (UniProt Q9Y463); conditions: at 0.1 µM
[5] = molecular target: Dual specificity tyrosine-phosphorylation-regulated kinase 1B (Homo sapiens) (UniProt Q9Y463); conditions: at 1 µM
[6] = molecular target: T1, Dual specificity tyrosine-phosphorylation-regulated kinase 2 (Homo sapiens) (UniProt Q92630); conditions: at 0.1 µM
T1 sequence (whole entry): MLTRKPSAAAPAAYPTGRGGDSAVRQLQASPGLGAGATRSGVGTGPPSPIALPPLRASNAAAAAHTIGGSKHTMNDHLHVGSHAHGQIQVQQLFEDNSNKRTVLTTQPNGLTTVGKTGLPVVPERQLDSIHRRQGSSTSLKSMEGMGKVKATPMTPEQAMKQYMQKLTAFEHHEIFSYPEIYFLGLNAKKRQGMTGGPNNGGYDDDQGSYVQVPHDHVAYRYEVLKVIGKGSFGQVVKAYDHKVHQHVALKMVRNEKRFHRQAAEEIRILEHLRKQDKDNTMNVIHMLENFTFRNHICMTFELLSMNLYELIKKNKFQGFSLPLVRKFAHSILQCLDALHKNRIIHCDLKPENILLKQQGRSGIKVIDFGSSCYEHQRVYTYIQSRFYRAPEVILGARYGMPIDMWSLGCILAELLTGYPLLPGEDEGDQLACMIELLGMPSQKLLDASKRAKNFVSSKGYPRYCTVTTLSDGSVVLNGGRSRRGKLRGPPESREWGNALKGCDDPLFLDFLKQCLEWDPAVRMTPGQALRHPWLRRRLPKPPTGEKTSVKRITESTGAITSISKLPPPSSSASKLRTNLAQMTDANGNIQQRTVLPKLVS

[7] = molecular target: T1, Dual specificity tyrosine-phosphorylation-regulated kinase 2 (Homo sapiens); conditions: at 1 µM
[8] = molecular target: Glycogen synthase kinase-3 alpha (Homo sapiens) (UniProt P49840); conditions: at 0.1 µM
[9] = molecular target: Glycogen synthase kinase-3 alpha (Homo sapiens) (UniProt P49840); conditions: at 1 µM
[10] = molecular target: Glycogen synthase kinase-3 beta (Homo sapiens) (UniProt P49841); conditions: at 0.1 µM;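 also: values are mean percent inhibition of GSK3B activity, from the GSK Published Kinase Inhibitor Set (PKIS) screening dataset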
Chain of Glycogen synthase kinase-3 beta (Homo sapiens) (P49841 whole entry, looked up): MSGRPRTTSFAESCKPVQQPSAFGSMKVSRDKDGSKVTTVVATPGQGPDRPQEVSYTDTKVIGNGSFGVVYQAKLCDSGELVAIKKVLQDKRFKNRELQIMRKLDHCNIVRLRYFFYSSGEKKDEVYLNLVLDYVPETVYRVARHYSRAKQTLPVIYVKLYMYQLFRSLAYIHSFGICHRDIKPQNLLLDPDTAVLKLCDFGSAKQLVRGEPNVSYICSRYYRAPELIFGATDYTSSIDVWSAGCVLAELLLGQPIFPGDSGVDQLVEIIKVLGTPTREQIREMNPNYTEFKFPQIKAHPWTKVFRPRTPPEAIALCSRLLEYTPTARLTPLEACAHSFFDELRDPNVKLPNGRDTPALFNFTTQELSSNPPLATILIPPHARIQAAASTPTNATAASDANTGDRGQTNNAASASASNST

Chain of Glycogen synthase kinase-3 alpha (Homo sapiens) (P49840 2-483 limits assumed): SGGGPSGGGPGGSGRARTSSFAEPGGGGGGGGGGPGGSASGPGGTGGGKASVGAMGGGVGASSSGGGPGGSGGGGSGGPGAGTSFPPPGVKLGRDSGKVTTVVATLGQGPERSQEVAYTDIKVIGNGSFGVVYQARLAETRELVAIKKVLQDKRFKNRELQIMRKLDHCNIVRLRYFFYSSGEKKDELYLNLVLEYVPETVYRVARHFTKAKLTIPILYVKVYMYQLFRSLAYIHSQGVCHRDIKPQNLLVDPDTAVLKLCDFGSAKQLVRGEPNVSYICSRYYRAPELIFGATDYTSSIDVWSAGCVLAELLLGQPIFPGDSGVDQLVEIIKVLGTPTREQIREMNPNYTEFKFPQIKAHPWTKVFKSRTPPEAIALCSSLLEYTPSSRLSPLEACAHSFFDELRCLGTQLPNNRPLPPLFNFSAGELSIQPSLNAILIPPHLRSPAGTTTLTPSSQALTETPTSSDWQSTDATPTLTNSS
Chain of Dual specificity tyrosine-phosphorylation-regulated kinase 1B (Homo sapiens) (Q9Y463 whole entry, looked up): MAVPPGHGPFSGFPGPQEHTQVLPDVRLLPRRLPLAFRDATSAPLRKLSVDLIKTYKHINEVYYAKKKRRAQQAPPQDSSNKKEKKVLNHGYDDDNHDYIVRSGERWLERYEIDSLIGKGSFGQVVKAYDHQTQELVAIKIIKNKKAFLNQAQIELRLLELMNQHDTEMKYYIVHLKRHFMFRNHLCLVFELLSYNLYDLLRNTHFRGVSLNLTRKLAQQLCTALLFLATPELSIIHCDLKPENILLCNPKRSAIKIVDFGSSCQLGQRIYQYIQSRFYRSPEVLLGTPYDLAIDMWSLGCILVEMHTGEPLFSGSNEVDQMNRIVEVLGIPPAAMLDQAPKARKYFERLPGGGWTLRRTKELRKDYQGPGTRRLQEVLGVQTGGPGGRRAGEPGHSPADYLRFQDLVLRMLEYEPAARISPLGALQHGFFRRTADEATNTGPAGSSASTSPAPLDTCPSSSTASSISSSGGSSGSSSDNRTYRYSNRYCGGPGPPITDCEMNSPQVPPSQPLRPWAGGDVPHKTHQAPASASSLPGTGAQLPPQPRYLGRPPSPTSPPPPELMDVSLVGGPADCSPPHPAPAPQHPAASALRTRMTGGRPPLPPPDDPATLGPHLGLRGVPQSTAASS
Chain of Dual specificity protein kinase CLK3 (Homo sapiens) (P49761 whole entry, looked up): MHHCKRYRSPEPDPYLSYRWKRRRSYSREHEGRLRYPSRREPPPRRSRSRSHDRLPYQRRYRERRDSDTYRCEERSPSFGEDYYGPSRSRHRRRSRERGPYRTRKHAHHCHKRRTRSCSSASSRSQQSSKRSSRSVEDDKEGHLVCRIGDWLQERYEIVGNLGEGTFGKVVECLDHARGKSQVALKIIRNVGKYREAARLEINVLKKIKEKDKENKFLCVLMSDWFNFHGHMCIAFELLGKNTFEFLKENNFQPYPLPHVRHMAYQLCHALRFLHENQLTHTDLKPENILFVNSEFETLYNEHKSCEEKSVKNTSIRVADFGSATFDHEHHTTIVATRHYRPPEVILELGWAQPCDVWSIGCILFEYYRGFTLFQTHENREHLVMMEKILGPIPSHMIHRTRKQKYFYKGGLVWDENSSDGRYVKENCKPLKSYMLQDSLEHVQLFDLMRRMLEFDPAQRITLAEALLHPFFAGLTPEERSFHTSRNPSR

Structure (SMILES)	inhibition [1]	inhibition [2]	inhibition [3]	inhibition [4]	inhibition [5]	inhibition [6]	inhibition [7]	inhibition [8]	inhibition [9]	inhibition [10]
COc1cc2c(cc1Nc1nc(N3CCc4ccccc43)c3cc[nH]c3n1)N(C(=O)CN(C)C)CC2	2.24%	0.78%	3.98%	0.64%	2.3%	2.22%	2.02%	0.35%	1.16%	0.15%
Cc1cccc(-c2n[nH]cc2-c2ccc3ncccc3n2)n1	-3.14%	1.27%	6.72%	-0.18%	4.09%	0.1%	4.03%	0.39%	1.15%	-0.14%
O=C(Nc1n[nH]c2nc(-c3ccco3)c(Br)cc12)C1CC1	2.72%	1.71%	4.33%	0.48%	3.25%	3.03%	4.31%	36.9%	80.6%	–
N#Cc1c(NC(=O)c2cccc3ccccc23)sc2c1CCCC2	1.09%	1.07%	4.31%	0.47%	1.43%	1.86%	2.69%	5.51%	6.65%	3.72%
CC1=C(C(=O)Nc2ccc3[nH]ncc3c2)C(c2ccc(F)cc2)NC(=O)N1 (stereo not drawn)	1.47%	1.78%	1.58%	-0.22%	3.29%	0.94%	2.08%	-0.66%	-0.33%	-0.1%
Fc1cccc(COc2ccc(Nc3ncnc4sc(-c5cccs5)cc34)cc2Cl)c1	-0.15%	1.88%	6.51%	1.39%	2.06%	-1.01%	1.17%	1.69%	6.14%	1.97%
CCn1c(-c2nonc2N)nc2c(C#CC(C)(C)O)nc(CN3CCCC3)cc21	0.53%	1.08%	2.47%	0.74%	2.39%	-1.68%	0.64%	5.1%	21.6%	4.97%
O=C1NC(=O)C(c2ccccc2Cl)=C1Nc1cccc(O)c1	21.8%	8.06%	38.5%	2.78%	15.2%	3.09%	2.96%	–	–	–
CCN1CCC(CC(=O)Nc2n[nH]c3nc(-c4cccs4)c(Br)cc23)CC1	4.44%	4.33%	20.6%	4.83%	22.3%	-0.64%	14%	46.6%	78.3%	26.6%
CCCN1CCC(Oc2cc(Nc3nc(Nc4cccc(F)c4C(N)=O)c4cc[nH]c4n3)c(OC)cc2Cl)CC1	1.7%	2.64%	25.9%	3.49%	27.1%	-0.2%	0.67%	3.45%	9.53%	3.22%
COc1ccccc1Nc1ncc(-c2ccccc2)o1	0.51%	2.5%	3.38%	-1.91%	-1.3%	4.18%	3.04%	2.25%	3.92%	2.57%
COc1cc2ncn(-c3cc(OCc4ccccc4C(F)(F)F)c(C(N)=O)s3)c2cc1OC	-2.17%	-1.02%	2.2%	-4.5%	-2.84%	1.73%	3.25%	0.16%	4.9%	-0.65%
CCc1cccc(NC(=O)Nc2ccc(Oc3ccc4nc(NC(=O)OC)[nH]c4c3)cc2)c1	0.82%	0.05%	1.26%	0.7%	1.1%	0.73%	1.13%	1.53%	4.83%	1.88%
Cn1cc(C=C2C(=O)Nc3cccnc32)c2ccccc21	-1.26%	2.68%	10.6%	0.78%	4.49%	2.52%	4.08%	4.33%	12.2%	3.54%
CCn1c(-c2nonc2N)nc2c(N3CCCC3)nccc21	1.31%	3.13%	8.89%	2.51%	6.95%	-1.18%	-1.63%	1.82%	4.77%	2%
[O-][S+]1CCN(Cc2ccc(-c3ccc4ncnc(Nc5ccc(OCc6ccccc6)c(F)c5)c4c3)o2)CC1	11.2%	2.61%	2.98%	1.09%	1.08%	1.63%	3.4%	0.27%	2.88%	-0.3%
O=C1NC(=O)C(c2cccc(Cl)c2)=C1Nc1ccc(O)c(Cl)c1	5.01%	2.08%	17.3%	1.51%	8.29%	1%	0.69%	–	–	–
